Test [1] can be described thus: optical density shifts of acrAB sulA E. coli – strain DRC41, OD650, 48 h, E. coli filamentation inducer project, primary screen (AID 1152).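 Further: E. coli MC1000 strain DRC41 lacking acrAB efflux pump and sulA.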 To be noted: higher = more signal, called active from +8 up or from −8 down.
Test [2] can be described thus: probe aLefty1 binding on compound microarray – biochemical, small-molecule microarray, 635/667 nm fluorescence, primary screen (AID 1153).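 Further: score merges spot fluorescence with signal-to-noise ratio from the scanned slide images.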 To be noted: higher = more signal.
A short description of test [3]: plasmodial surface anion channel blockers, osmotic lysis – cell-based, P. falciparum Indochina, OD700, 1 h, primary screen (AID 1154). The note with it: P. falciparum Indochina infected RBC osmotic lysis, higher = more signal, called active from +8 up or from −8 down.
Test [4] in a line: plasmodial surface anion channel blockers, osmotic lysis – cell-based, P. falciparum Indochina, OD700, 2 h, primary screen (AID 1155).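 Further: lysis reports solute entry through the parasite surface anion channel PSAC.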 The note with it: P. falciparum Indochina infected erythrocytes, higher = more signal, called active from +8 up or from −8 down.
Test [5] in a line: changes in parasitized red cell lysis, either direction – P. falciparum Indochina, OD700, 3 h, PSAC antagonist project, primary screen (AID 1156). The note with it: P. falciparum-infected erythrocytes, osmotic lysis, higher = more signal, called active from +8 up or from −8 down.
Test [6] is described as follows: plasmodial surface anion channel blockers, osmotic lysis – cell-based, P. falciparum Indochina, OD700, 18 h, primary screen (AID 1157). To be noted: P. falciparum Indochina infected erythrocytes, osmotic lysis OD700, 18 h; higher = more signal, called active from +8 up or from −8 down.
Test [7] can be described thus: S6 kinase pathway phospho-S6 level changes – cell-based, A549, cytoblot, luminescence, serum-stimulated, primary screen (AID 1158).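 Further: serum-stimulated A549 lung adenocarcinoma cells; signal is phosphorylated S6 detected by cytoblot immunostaining with HRP secondary.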 To be noted: 5 h, higher = more signal.
Test [8] deals with NADPH oxidase 2 (Homo sapiens) (UniProt P04839). Nature of the test: compounds shifting NOX2 Amplex Red fluorescence – cell-based, HEK293-NOX2, PMA-stimulated, NOX inhibitor project, primary screen (AID 1159). Further: test concentration not given here. To be noted: 45 min, higher = more signal, called active from +8 up or from −8 down.
Test [9] deals with NADPH oxidase 4 (Homo sapiens) (UniProt Q9NPH5). Nature of the test: compounds shifting NOX4 Amplex Red fluorescence – cell-based, HEK293-NOX4, tetracycline-induced, NOX inhibitor project, primary screen (AID 1160). To be noted: HEK293-NOX4, Amplex Red H2O2 fluorescence, 45 min; higher = more signal, called active from +8 up or from −8 down.
For test [10], the target named is NADPH oxidase 5 (Homo sapiens) (UniProt Q96PH1). Nature of the test: compounds shifting NOX5 Amplex Red fluorescence – cell-based, HEK293-NOX5, NOX inhibitor project, primary screen (AID 1161). The note with it: HEK293-NOX5, ionomycin, 45 min, higher = more signal.
Test [11] in a line: compound effects on lung adenocarcinoma cell viability – A549, calcein-AM fluorescence, 48 h, basal, profiling panel (AID 1162). Further: test concentration not given here. To be noted: higher = more signal.
Test [12] is described as follows: compound effects on differentiated 3T3-L1 adipocyte viability – cell-based, 3T3-L1 adipocytes, calcein-AM fluorescence, 48 h, basal, profiling panel (AID 1163). Further: test concentration not given here. To be noted: 3T3-L1 adipocytes viability, higher = more signal.
Test [13] in a line: compound effects on hepatocellular carcinoma cell viability – HepG2, calcein-AM fluorescence, 48 h, basal, profiling panel (AID 1164). Further: test concentration not given here. The note with it: higher = more signal.
Test [14] in a line: compound effects on multiple myeloma cell viability – MM1S, calcein-AM fluorescence, 48 h, basal, profiling panel (AID 1165).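 Further: viability of MM1S multiple myeloma cells under basal unstimulated conditions; test concentration not given here.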 The note with it: higher = more signal.
The nature of test [15]: calcein-AM signal in unstimulated myeloma cells – cell-based, calcein-AM fluorescence, 48 h, PK04 Diversity Set, profiling panel (AID 1166).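 Further: cells grown under basal conditions without added stimulus; test concentration not given here.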 To be noted: RPMI8226 myeloma viability, higher = more signal.
The nature of test [16]: JC-1 mitochondrial signal, unstimulated HepG2 cells – cell-based, JC-1 fluorescence, 24 h, 100 nL compound, profiling panel (AID 1167). Further: test concentration not given here. To be noted: HepG2 mitochondrial potential, higher = more signal.
Test [17] can be described thus: JC-1 mitochondrial signal, unstimulated adipocytes – cell-based, JC-1 fluorescence, 3T3-L1 adipocytes, 24 h, 100 nL compound, profiling panel (AID 1168). Further: test concentration not given here. The note with it: JC-1 mitochondrial fluorescence, higher = more signal, called active from +8 up or from −8 down.
A short description of test [18]: JC-1 mitochondrial signal, unstimulated myeloma cells – cell-based, JC-1 fluorescence, RPMI8226, 24 h, 100 nL compound, profiling panel (AID 1169). Further: test concentration not given here. To be noted: JC-1 mitochondrial potential fluorescence, higher = more signal.
Test [19] in a line: JC-1 mitochondrial signal, unstimulated MM1S myeloma – cell-based, JC-1 fluorescence, 24 h, 100 nL compound, profiling panel (AID 1170). Further: test concentration not given here. To be noted: MM1S mitochondrial potential, higher = more signal.
The nature of test [20]: resazurin metabolic signal in A549 cells – cell-based, resazurin fluorescence, 24 h, PK04 Diversity Set, profiling panel (AID 1171). Further: test concentration not given here. The note with it: A549 viability, higher = more signal, called active from +8 up or from −8 down. Background: The colour change of resazurin is a common sign of viable cells or microbes.

Active and inactive are the calls of the source.

Chain of NADPH oxidase 2 (Homo sapiens) (P04839 whole entry, looked up): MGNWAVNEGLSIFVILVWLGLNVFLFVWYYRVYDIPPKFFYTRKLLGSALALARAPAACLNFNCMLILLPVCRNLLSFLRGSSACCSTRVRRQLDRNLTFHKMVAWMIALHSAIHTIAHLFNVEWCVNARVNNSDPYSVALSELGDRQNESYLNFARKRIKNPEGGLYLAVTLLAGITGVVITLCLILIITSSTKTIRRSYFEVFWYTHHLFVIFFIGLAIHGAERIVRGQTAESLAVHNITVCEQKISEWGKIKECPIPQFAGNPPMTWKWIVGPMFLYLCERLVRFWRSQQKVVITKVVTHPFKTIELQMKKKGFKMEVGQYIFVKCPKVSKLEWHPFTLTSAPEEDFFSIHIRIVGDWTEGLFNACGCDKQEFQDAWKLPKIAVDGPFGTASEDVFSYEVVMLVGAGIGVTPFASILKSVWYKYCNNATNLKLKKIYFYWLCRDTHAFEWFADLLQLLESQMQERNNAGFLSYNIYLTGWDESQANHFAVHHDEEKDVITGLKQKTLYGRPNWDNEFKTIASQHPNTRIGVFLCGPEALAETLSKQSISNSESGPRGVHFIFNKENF
Chain of NADPH oxidase 4 (Homo sapiens) (Q9NPH5 whole entry, looked up): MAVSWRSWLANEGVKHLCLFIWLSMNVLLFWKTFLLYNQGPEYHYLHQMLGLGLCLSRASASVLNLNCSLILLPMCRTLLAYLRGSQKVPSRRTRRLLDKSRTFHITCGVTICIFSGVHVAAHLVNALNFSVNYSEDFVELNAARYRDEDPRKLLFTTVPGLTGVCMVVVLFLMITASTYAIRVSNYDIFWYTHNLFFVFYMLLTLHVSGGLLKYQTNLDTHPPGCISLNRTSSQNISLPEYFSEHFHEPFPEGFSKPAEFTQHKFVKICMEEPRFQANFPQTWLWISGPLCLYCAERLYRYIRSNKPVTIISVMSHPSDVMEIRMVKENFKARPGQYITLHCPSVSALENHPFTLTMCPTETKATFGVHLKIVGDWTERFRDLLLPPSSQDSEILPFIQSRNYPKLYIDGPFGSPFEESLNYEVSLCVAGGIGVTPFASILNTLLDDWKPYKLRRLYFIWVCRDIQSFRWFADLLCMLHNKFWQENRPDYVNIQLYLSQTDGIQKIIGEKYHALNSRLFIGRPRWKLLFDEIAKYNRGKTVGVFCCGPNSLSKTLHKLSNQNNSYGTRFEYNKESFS
Chain of NADPH oxidase 5 (Homo sapiens) (Q96PH1 whole entry, looked up): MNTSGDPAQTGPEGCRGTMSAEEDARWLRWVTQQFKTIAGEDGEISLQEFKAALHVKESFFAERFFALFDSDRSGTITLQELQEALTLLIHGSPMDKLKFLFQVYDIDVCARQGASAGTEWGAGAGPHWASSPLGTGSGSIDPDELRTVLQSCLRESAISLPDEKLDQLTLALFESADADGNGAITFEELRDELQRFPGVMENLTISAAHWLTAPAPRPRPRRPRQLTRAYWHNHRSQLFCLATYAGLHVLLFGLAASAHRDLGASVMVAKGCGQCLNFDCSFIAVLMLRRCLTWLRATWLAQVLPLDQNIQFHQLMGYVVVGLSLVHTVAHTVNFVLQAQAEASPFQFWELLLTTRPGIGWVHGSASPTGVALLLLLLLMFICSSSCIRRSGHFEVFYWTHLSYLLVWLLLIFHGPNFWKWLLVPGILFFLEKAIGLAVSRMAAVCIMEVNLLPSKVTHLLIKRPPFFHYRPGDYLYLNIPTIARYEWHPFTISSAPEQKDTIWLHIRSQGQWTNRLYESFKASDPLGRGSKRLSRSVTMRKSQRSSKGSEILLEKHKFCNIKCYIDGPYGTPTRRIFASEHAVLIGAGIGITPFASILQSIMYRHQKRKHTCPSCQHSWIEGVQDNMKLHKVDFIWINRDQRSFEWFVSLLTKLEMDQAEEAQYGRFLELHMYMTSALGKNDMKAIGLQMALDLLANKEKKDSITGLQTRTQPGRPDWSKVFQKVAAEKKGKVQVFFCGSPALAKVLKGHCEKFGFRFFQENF

For `COC(=O)[C@@]1(Cc2ccc(F)cc2)[C@H]2c3cc(C(=O)N4CCCC4)n(CC4CC4)c3C[C@H]2CN1C(=O)c1ccccc1`, the z-score in test [1] was -1.37 (inactive); in [3], 2.89 (inactive); in test [4], 0.0582 (inactive); in [5] it was 0.454 (inactive); in [6] it was 0.666 (inactive); in [7], 0.516. For the same compound, the z-score in test [8] was 0.0286 (inactive); in [9] it was -1.62 (inactive); in test [10] it was -0.81; in test [11] it was -0.393; in test [12], 0.498; in test [13], -0.713. For the same compound, the z-score in [14] is -0.691; in test [15], -2.11; in [16], 1.62; in test [17] it was -1.07 (inactive); in [18] it was -0.232; in test [19], -0.51. In test [20], the z-score is -0.665 (inactive). The composite z-score in [2] came to 1.56.

Take `O=C1O[C@H](c2ccccc2)[C@H](c2ccccc2)N2[C@H]1[C@@H](C(=O)N1CCCCCCC1)[C@]1(C(=O)Nc3ccc(C#CC4(O)CCCCCC4)cc31)[C@H]2c1ccccc1OCCO`: the z-score is -0.0659 (inactive) in [1]; 0.707 (inactive) in [3]; 0.216 (inactive) in [4]; -0.168 (inactive) in [5]; 0.614 (inactive) in test [6]; 0.43 in test [7]. Further, the z-score in test [8] was 0.643 (inactive); in [9], 0.485 (inactive); in test [10], 1.56; in test [11], -0.222; in test [12], -0.107; in [13] it was 0.703. Also, the z-score is -0.0437 in test [14]; -0.908 in test [15]; -0.175 in test [16]; 0.64 (inactive) in test [17]; -0.74 in test [18]; -1.26 in test [19]. In test [20], the z-score was -0.152 (inactive). In test [2], this compound registered a composite z-score of 2.87.

With `C=C[C@@H](C)[C@H](O)c1ccc(OCCO)cc1`, the z-score is 0.227 (inactive) in test [1]; 1.79 (inactive) in test [3]; 0.833 (inactive) in test [4]; 0.485 (inactive) in test [5]; 0.402 (inactive) in test [6]; -0.198 in test [7]. In addition, the z-score in [8] is -0.613 (inactive); in test [9], -0.311 (inactive); in test [10], 0.394; in [11] it was 0.283; in test [12], 0.154; in [13], -0.0484. The z-score in test [14] is 0.0554; in test [15] it was -0.289; in test [16] it was 1.2; in [17] it was 0.0591 (inactive); in test [18], 0.948; in test [19] it was -0.612. Also, the z-score in test [20] was -0.0272 (inactive). The compound further gave a composite z-score in [2] of -0.193.

On to `O=C1O[C@H](c2ccccc2)[C@H](c2ccccc2)N2[C@H]1[C@@H](C(=O)Nc1nc3ccccc3s1)[C@]1(C(=O)Nc3ccc(C#CC4=CCCCC4)cc31)[C@H]2c1ccc(O)cc1`, for which the z-score was 2.68 (inactive) in test [1]; -0.559 (inactive) in test [3]; -0.0042 (inactive) in [4]; -0.715 (inactive) in [5]; 0.193 (inactive) in [6]; 1.26 in [7]. For the same compound, the z-score in test [8] is 0.878 (inactive); in test [9] it was 0.214 (inactive); in [10], 0.191; in [11] it was 0.397; in test [12], -0.197; in test [13], 0.992. Also, the z-score in test [14] is -1.01; in test [15] it was -2.01; in test [16] it was -2.82; in test [17], -0.216 (inactive); in test [18], -0.886; in [19], -0.991. In [20], the z-score was 0.229 (inactive). This compound also displayed a composite z-score in test [2] of 0.122.

For `CN(C)C(=O)[C@]1(CCS(=O)(=O)c2ccccc2)N=C(c2ccc(OCCCO)cc2)O[C@@H]1c1ccccc1`, the z-score was 0.0024 (inactive) in test [1]; 30.8 (active) in [3]; 25.7 (active) in test [4]; 2.91 (inactive) in [5]; 6.06 (inactive) in test [6]; 0.0637 in test [7]. The z-score in test [8] is -0.461 (inactive); in test [9] it was 1.52 (inactive); in test [10], -2.3; in [11] it was -1.05; in [12], 1.02; in [13], -0.416. Also, the z-score was -0.675 in test [14]; -0.76 in [15]; 1.34 in [16]; -0.132 (inactive) in test [17]; -0.783 in [18]; -1.24 in test [19]. Moreover, in [20], the z-score was -0.482 (inactive). This compound also registered a composite z-score in test [2] of -0.0072.

As for `C=CCNC(=O)[C@@H]1[C@H]2C(=O)O[C@H](c3ccccc3)[C@H](c3ccccc3)N2[C@H](c2ccc(OCCO)cc2)[C@@]12C(=O)N(C(=O)OCCOC)c1ccc(C#CCCO)cc12`, the z-score in [1] was 3.11 (inactive); in [3] it was 4.81 (inactive); in test [4] it was 0.343 (inactive); in test [5] it was -0.38 (inactive); in test [6], -1.47 (inactive); in test [7], 2.25. Also, the z-score in test [8] is 1.3 (inactive); in test [9], 0.821 (inactive); in test [10] it was -0.573; in [11], 2.85; in test [12], 1.86; in [13], 1.22. Besides, the z-score was 0.485 in test [14]; 0.927 in test [15]; -0.435 in test [16]; 1.27 (inactive) in test [17]; -0.709 in test [18]; -1.07 in test [19]. In [20], the z-score is -0.477 (inactive). Besides, in [2], the composite z-score came to 0.503.

As for `COc1ccc([Si](C)(C)[C@H]2[C@H](CC(=O)N3CCC[C@H]3CO)O[C@@]3(C(=O)N(Cc4ccc(N5CCC5=O)cc4)c4ccccc43)[C@@H]2C)cc1`, the z-score in [1] is -0.691 (inactive); in test [3] it was 10 (active); in test [4], 1.8 (inactive); in [5], 0.171 (inactive); in [6], 0.746 (inactive); in test [7], 0.783. Moreover, the z-score is 1.93 (inactive) in test [8]; 1.63 (inactive) in test [9]; 4.56 in test [10]; -0.428 in test [11]; 0.303 in [12]; -0.784 in [13]. Moreover, the z-score is -2.65 in [14]; -3.76 in test [15]; 1.26 in test [16]; 0.198 (inactive) in test [17]; -1.09 in test [18]; 0.309 in test [19]. The z-score in test [20] was -0.737 (inactive). For the same compound, the composite z-score in test [2] was 0.213.

On to `O=C1OCCC/C=C\[C@H]2OC34C=CCN(c5ccc6ccccc6c5)C(=O)[C@H]3N(CCCO)C(=O)[C@@H]4C12` (stereo not given in full), for which the z-score in [1] was -0.52 (inactive); in test [3] it was 3.21 (inactive); in [4], 0.571 (inactive); in test [5], -0.276 (inactive); in test [6], 0.187 (inactive); in [7] it was 0.688. Besides, the z-score in test [8] is 2.08 (inactive); in test [9] it was 1.14 (inactive); in test [10], 2.53; in [11], -0.416; in [12], 1.34; in [13] it was 0.275. Also, the z-score in [14] was 0.392; in test [15], -0.686; in test [16] it was -0.36; in test [17] it was -0.41 (inactive); in [18] it was -0.0534; in test [19] it was 1.37. In addition, the z-score in test [20] is 0.252 (inactive). This compound also came in with a composite z-score in test [2] of -0.366.

With `COc1cc(CO)cc(I)c1O[C@H]1C=C(C(=O)NCCO)C[C@@H](NCC2CCCCC2)[C@@H]1O`, the z-score in test [1] is 2.19 (inactive); in test [3], 1.35 (inactive); in test [4], 0.94 (inactive); in test [5] it was 0.996 (inactive); in test [6], 0.183 (inactive); in test [7] it was 1.06. Further, the z-score is 0.132 (inactive) in [8]; 0.97 (inactive) in test [9]; 1.04 in [10]; 1.31 in test [11]; 0.13 in test [12]; 0.407 in test [13]. Besides, the z-score in test [14] is -0.235; in [15] it was 0.893; in test [16] it was 1.25; in test [17], -0.328 (inactive); in test [18], -0.561; in test [19], -1.5. Also, the z-score in test [20] is 0.258 (inactive). The compound further gave a composite z-score in test [2] of -0.313.
